Measured values reported in PubChem BioAssay (NCI).
The panel holds about 79,000 compounds, 15% with a hit somewhere; the sample as a whole holds those more often. Cut-off read from the data, not from the text of the source: active = growth inhibition above about 70%; inactive = the rest.

Experiments:
[1] = NCI Yeast Anticancer Drug Screen. Data for the rad50 strain (AID 155);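 note: 0% = growth of vehicle-only cultures of the same strain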; conditions: S. cerevisiae rad50 strain growth inhibition; at 50.0 µM; hits give high values
Outline: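 Relative growth inhibition (compound vs vehicle) was measured in yeast with a defined repair-gene alteration.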

[2] = NCI Yeast Anticancer Drug Screen. Data for the mec2-1 strain (AID 157); conditions: S. cerevisiae mec2-1 strain, at 50.0 µM, hits give high values
Outline: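 Compounds were applied to mec2-1 yeast cells. Their growth was then compared with that of vehicle-treated cultures to give growth inhibition.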

[3] = NCI Yeast Anticancer Drug Screen. Data for the sgs1 mgt1 strain (AID 161);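 note: 0% = growth of cultures given vehicle only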; conditions: S. cerevisiae sgs1 mgt1 strain, at 50.0 µM, hits give high values
Outline: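 Compounds are added to genetically altered yeast, and growth is compared with cultures given vehicle alone to give percent inhibition.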

[4] = NCI Yeast Anticancer Drug Screen. Data for the cln2 rad14 strain (AID 165);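 note: 0% = growth equal to vehicle treated cultures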; conditions: S. cerevisiae cln2 rad14 strain, at 50.0 µM, hits give high values
Outline: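 Strain: cln2 rad14 yeast, altered in cell cycle control and DNA damage repair. Read-out: growth inhibition vs vehicle.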

[5] = NCI Yeast Anticancer Drug Screen. Data for the bub3 strain (AID 167); conditions: S. cerevisiae bub3 mutant strain, at 50.0 µM, hits give high values
Outline: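 Screening used yeast with an engineered genetic alteration affecting cell cycle control. Compound-exposed cultures were compared with vehicle cultures, and reduced growth was taken as inhibition.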

[6] = NCI Yeast Anticancer Drug Screen. Data for the mlh1 rad18 strain (AID 175); conditions: S. cerevisiae mlh1 rad18 strain growth inhibition; at 50.0 µM; hits give high values
Outline: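 A repair-deficient yeast strain is exposed to test compound, and growth is scored relative to vehicle-treated controls.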

Measured: growth inhibition

Cc1c(C(N)=O)c(-c2ccccc2)c(-c2ccccc2)n1Nc1ccccc1
inactive: [1] 16.9% | [2] -2.65% | [3] 13.7% | [4] 11.9% | [5] -5.05% | [6] 23.7%

O=C(/C=C/C=C/c1ccc2c(c1)OCO2)N1CCCCC1
inactive: [1] -1.5% | [2] -26.4% | [3] 12.1% | [4] -22.6% | [5] 5.45% | [6] -22.7%

CNN=C(C)C
inactive: [1] -2.15% | [2] 3.8% | [3] -3.4% | [4] -4.8% | [5] 2.5% | [6] -19.3%

CCCCc1nc(C)oc1C(C)C
inactive: [1] -31.2% | [2] -15.8% | [3] -8.05% | [4] -5.45% | [5] -23.9% | [6] -8.2%

NC(=O)Cc1nc(O)cc(=O)[nH]1
inactive: [1] -8.45% | [2] -9.1% | [3] -8.3% | [4] -13.1% | [5] -1.9% | [6] -2.15%

COc1ccc2c(c1)CCc1cc(OC)ccc1/[N+]([O-])=[N+]\2[O-]
inactive: [1] -1.2% | [2] 1.25% | [3] 6.8% | [4] -70.8% | [5] -5.1% | [6] 14.8%

CC(C)CC(=O)c1ccccn1
inactive: [1] -10.1% | [2] -30.9% | [3] -16.1% | [4] 7.95% | [5] -19% | [6] -0.35%

Cc1ccccc1C=O
inactive: [1] -2.75% | [2] -32.6% | [3] 5.15% | [4] -3.35% | [5] -0.2% | [6] -0.85%

COc1cc2oc3cc(=O)cc4oc(-c5ccccc5)cc(c2c2c1CCC(c1ccccc1)O2)c43 (stereo not given)
inactive: [1] 6.75% | [2] 7.9% | [3] -17.4% | [4] 3.6% | [5] -8.7% | [6] -10.2%

CC(=O)NC(CCCCNC(=O)OCc1ccccc1)C(=O)O (stereo not given)
inactive: [1] -22.9% | [2] -12.9% | [3] -22.6% | [4] 11.9% | [5] -12.8% | [6] -32.8%

Cc1c(O)cc(O)c(C)c1C
inactive: [1] -0.3% | [2] -23.3% | [3] -8.6% | [4] -2% | [5] 9.8% | [6] -8.65%

O=C(c1ccccc1)N1CC2CCC1CN2C(=O)c1ccccc1
inactive: [1] 15.8% | [2] 15.2% | [3] 4% | [4] 6.95% | [5] 42.7% | [6] -8.45%

Cc1cc(Cl)nc(Nc2ccccc2)n1
inactive: [1] 13.1% | [2] -2.5% | [3] 3.8% | [4] -1.8% | [5] 9.25% | [6] 13.7%

Cc1nc(N)nc(-c2ccccc2)c1N=Nc1cc(Cl)cc(Cl)c1
inactive: [1] 5.95% | [2] -8.3% | [3] -3.65% | [4] -6.45% | [5] -5.15% | [6] 7.45%

Cc1ccc(Cl)nn1
inactive: [1] 10% | [2] -1.25% | [3] -2.55% | [4] -3.3% | [5] 12.9% | [6] 2.1%

Cc1c(CCOC=O)c(=O)[nH]c2nncn12
inactive: [1] -15.5% | [2] -29.6% | [3] -18.3% | [4] 16.9% | [5] -9.65% | [6] 2.65%

CC(=O)OCc1ccc([N+](=O)[O-])cc1
inactive: [1] -1.65% | [2] 0.25% | [3] -8.8% | [4] 8.05% | [5] -6.05% | [6] 6.1%

CC(=O)C(C(=O)C(=O)Nc1cc(Cl)c(Cl)cc1Cl)c1csc(N)n1 (stereo not given)
inactive: [1] -14.7% | [2] -9.2% | [3] -1.85% | [4] 7% | [5] -2.5% | [6] -10.6%

CC(C)(C)c1cc(CN2CCOCC2)cc(C(C)(C)C)c1O
inactive: [1] 8% | [2] 5% | [3] 0.7% | [4] 0.15% | [5] -3.15% | [6] 14.3%

CCCCCCCCCCCC(=O)CC(=O)c1c(O)cccc1O
inactive: [1] 1.35% | [2] -11.6% | [3] 6.45% | [4] 0.1% | [5] 20.7% | [6] -12.2%

CCOC(=O)c1ccc(N2C(=O)C(Cl)(c3ccccc3)C2c2ccco2)cc1 (stereo not given)
inactive: [1] 16.2% | [2] 9.85% | [3] -1.65% | [4] 9.1% | [5] 12.4% | [6] 10.5%

Cc1cc(N=Nc2ccc(N(C)C)cc2)ccn1
inactive: [1] 21.6% | [2] 7.2% | [3] 6.1% | [4] -52.8% | [5] 13.7% | [6] 0.9%

O=C(CC(c1ccccc1)C(Br)(c1ccccc1)[N+](=O)[O-])c1ccccc1 (stereo not given)
inactive: [1] 11.8% | [2] -0.45% | [3] -2.75% | [4] 22.2% | [5] -3.4% | [6] -5.8%

CCCCCCCCCCCCCCCCN1C(=O)C2C(C1=O)C1(Cl)C(Cl)=C(Cl)C2(Cl)C1(Cl)Cl (stereo not given)
inactive: [1] 7.85% | [2] -6.3% | [3] -2.55% | [4] -0.65% | [5] -4.6% | [6] 10.2%

CCCC(=O)c1ccc2c(c1)CCc1cc(O)ccc1-2
inactive: [1] 13.8% | [2] 1.35% | [3] 12.3% | [4] -5.05% | [5] 23.4% | [6] 1.6%

[B-][N+]1(C)CC[N+]([B-])(C)CC1 (stereo not given)
inactive: [1] -0.6% | [2] 5.8% | [3] -7% | [4] 16.1% | [5] -5.65% | [6] -11.6%

C/C(=N/NC(N)=O)C1C2CC3C(C2Cl)C31 (stereo not given)
inactive: [1] 21.4% | [2] -15.3% | [3] -15.1% | [4] -30.6% | [5] 4.7% | [6] -2.4%

O=C(NC1CCCN1C(=O)/C=C\c1ccccc1)OCc1ccccc1 (stereo not given)
inactive: [1] -8.95% | [2] -4.95% | [3] -13.7% | [4] -62.5% | [5] 0.6% | [6] -12.3%

C/C(=N/NC(N)=O)c1ccc([N+](=O)[O-])o1
inactive: [1] 29.9% | [2] 9.9% | [3] 30.8% | [4] 16.1% | [5] 14.9% | [6] 47.2%

CC(=O)Nc1ccc(/C=C/c2ccc(N=C=S)c(S(=O)(=O)O)c2)c(S(=O)(=O)O)c1
inactive: [1] 9.5% | [2] -4.4% | [3] -19% | [4] 10.1% | [5] 1.4% | [6] -13.5%

CCOC(=O)C1(C)CCCCC1=O (stereo not given)
inactive: [1] 7.45% | [2] -6.55% | [3] 3.2% | [4] 7.95% | [5] 5.9% | [6] 2.95%

C=CCN1C(=O)c2ccccc2C1=O
inactive: [1] 24.3% | [2] -3.2% | [3] 11.6% | [4] 6.85% | [5] 22.6% | [6] 21.6%

CCc1c(C(=O)OC)c(C(=O)OC)c(-c2ccc(C)cc2)n1CCn1c(CC)c(C(=O)OC)c(C(=O)OC)c1-c1ccc(C)cc1
inactive: [1] -0.55% | [2] 0.3% | [3] -26.1% | [4] -0.6% | [5] -3.15% | [6] 17.9%

C1CCC(CCC2CCCC[N-]2)[N-]C1.[I][Co][I] (stereo not given)
inactive: [1] 48.3% | [2] 27.9% | [3] 47% | [4] -3% | [5] 33.7% | [6] 43.5%

NOCCCCON
inactive: [1] -5.05% | [2] -6.8% | [3] 8.95% | [4] -66.8% | [5] 0.25% | [6] -7.05%

c1ccc2cc(Nc3ccc(Nc4ccc5ccccc5c4)cc3)ccc2c1
inactive: [1] 0.25% | [2] 4.4% | [3] 12.3% | [4] 14.7% | [5] 27.2% | [6] 2.6%

CC1CNC(=S)N(c2cccc3ccccc23)C1=O (stereo not given)
inactive: [1] -4.8% | [2] -1% | [3] -3.7% | [4] -5% | [5] -9.35% | [6] 4.2%

Cc1ccc(NC(=O)CSc2nnc(-c3ccc(N=Cc4ccc(Cl)cc4)cc3)o2)cc1
inactive: [1] 2.3% | [2] -36.9% | [3] 12.5% | [4] -59.8% | [5] -15.8% | [6] 18.6%

COc1nsc2ccc(C(C)C(N)=O)cc12 (stereo not given)
inactive: [1] -35.5% | [2] 3.8% | [3] -9.1% | [4] -22.4% | [5] -2.25% | [6] -4.4%

Nc1nc(=S)c2[nH]cnc2[nH]1
inactive: [1] -19.6% | [2] -4.95% | [3] -21.4% | [4] -91.7% | [5] 9.55% | [6] -125%
